Most compounds without a hit are left out; they make up all but 2.9% or so of the library.
PG9 binder: binders of HIV-1 gp120 antibody PG9, primary screen, biochemical, TR-FRET; TR-FRET gp120-PG9 antibody binding; 360,000 compounds, 0.43% hits; inhibition, % at 6.7 µM; in the data active means inhibition above about 8.5%
SKN-1 block: suppressors of acrylamide-induced Pgst-4::GFP reporter in worms, primary screen, SKN-1 inhibitor project, whole organism, uHTS, GFP/RFP fluorescence ratio, strain VP596; C. elegans VP596 Pgst-4::GFP/RFP ratio, 24 h; inhibition, % at 21.8 µM; 360,000 compounds, 0.49% hits; AID 624304, 2012;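 active means interference check ratio from 0.5 to 1.5 plus GFP to RFP signal ratio inhibition reaching or exceeding a fixed threshold, cut at about 30% in these data, passing the limit was not always enough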
PGE2 EP2 inh: human EP2 receptor antagonists, primary screen, TR-FRET cAMP, C6 glioma cells; 260,000 compounds, 0.52% hits; AID 1422, 2008; inhibition, % at 25 µM; C6 glioma cells expressing human EP2; cells stimulated with saturating PGE2;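 active means percent inhibition above 40 after rounding to a whole number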;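 further: rat C6 glioma host cells with rolipram phosphodiesterase inhibitor present; the protocol text gives 20 µM as final concentration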
Target sequence (P43116 whole entry, looked up): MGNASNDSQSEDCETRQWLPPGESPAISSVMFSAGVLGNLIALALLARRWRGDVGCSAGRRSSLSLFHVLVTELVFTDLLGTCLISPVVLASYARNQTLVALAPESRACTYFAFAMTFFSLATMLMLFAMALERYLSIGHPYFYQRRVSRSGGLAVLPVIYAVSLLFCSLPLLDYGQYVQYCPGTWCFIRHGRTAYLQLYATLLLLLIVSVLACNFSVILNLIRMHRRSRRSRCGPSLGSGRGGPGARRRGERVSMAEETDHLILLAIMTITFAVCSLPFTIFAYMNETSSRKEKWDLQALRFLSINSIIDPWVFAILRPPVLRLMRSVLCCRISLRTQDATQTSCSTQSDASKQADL
EP2 mod: EP2 receptor modulators, cAMP readout, primary screen, cell-based, HTRF cAMP, PGE2 stimulation; Prostaglandin E2 receptor EP2 subtype (Homo sapiens), P43116; EP2-expressing cells, cAMP HTRF FRET, PGE2 co-stimulation; induction, % at 25 µM; 260,000 compounds, 0.83% hits; AID 940, 2007;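 active means compounds whose cAMP rise, as percent of the full-agonist control response, exceeds 60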;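 further: rat C6 glioma line stably carrying human EP2 under a CMV promoter; the protocol text gives 20 µM as final concentration; 100% = response of wells given 1 µM PGE2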
RAM inhibit: inhibitors of the yeast RAM network, primary screen, dse1pr::URA3 reporter, 5-FOA selection; S. cerevisiae dse1pr::URA3 reporter, 5-FOA growth OD615, 2 d; analog-sensitive cbk1-as2 kinase mutant strain; inhibition, % at 50 µM; 190,000 compounds, 1.8% hits; AID 868, 2007;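 active means inhibition above a set limit, 3 SD over mean compound inhibition, cut at about 8.4% in these data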;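 further: 0% = DMSO-only wells with no growth and 100% = 10 µM 1-NA-PP1 full growth; inhibition rescues growth on 5-FOA so higher OD means more RAM inhibition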
NR1D1 modulator: modulators of Rev-erb alpha DNA binding, primary screen, biochemical, FITC-DNA, fluorescence polarization, uHTS; Rev-erbα–FITC-DNA binding, 90 min; Nuclear receptor subfamily 1 group D member 1 (Homo sapiens), P20393; 370,000 compounds, 0.79% hits; activity, % at 10 µM;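 active means activity above about 14%, limit read from the data; passing the limit was not always enough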;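 further: 0% = DMSO wells with 35 nM protein and 100% = DMSO wells with 750 nM protein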
PG9 bind confirm: binders of anti-gp120 antibody PG9, confirmation, biochemical, TR-FRET; shares compounds with PG9 binder; 1,500 compounds, 90% hits; TR-FRET PG9 antibody binding; AID 651571, 2012; inhibition, % at 6.7 µM; in the data active means inhibition above about 9%
PGV04 Ab binding: binders of control antibody PGV04, counter-screen for PG9 antibody binder project, biochemical, TR-FRET, distinct HIV envelope site | TR-FRET PGV04 antibody-gp120 binding | inhibition, % at 6.7 µM | shares compounds with PG9 binder | 1,500 compounds, 95% hits | AID 651604, 2012; in the data active means inhibition above about 9.5%
PG9 binder DR: small-molecule binders of antibody PG9, dose response, biochemical, TR-FRET, HIV-1 gp120 antibody; shares compounds with PG9 binder; TR-FRET PG9 antibody-gp120 binding inhibition; IC50, µM; 95 tested, under 10 active; AID 651848, 2012; in the data active means IC50 below about 10 µM
PGV04 binding DR: binders of control antibody PGV04, dose response, counter-screen for PG9 antibody binder project, biochemical, TR-FRET, distinct HIV envelope site; IC50, µM; 95 compounds, 20% hits; TR-FRET binding to control antibody PGV04; shares compounds with PG9 binder
PG126 DR counter: binders of control antibody PG126, dose response, counter-screen for PG9 antibody binder project, biochemical, TR-FRET, distinct HIV envelope site; shares compounds with PG9 binder; TR-FRET binding to antibody PG126, counterscreen; 95 compounds, 20% hits; IC50, µM
NR1D1 mod conf: modulators of Rev-erb alpha DNA binding, confirmation, biochemical, FITC-DNA, fluorescence polarization, single point; shares compounds with NR1D1 modulator; activation, % at 25 µM; 90 min; 3,000 compounds, 61% hits;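 active means activation at or above a set limit, or at least 3 SD above the negative control mean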;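 further: 0% = 35 nM protein with DMSO and 100% = 750 nM protein high control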
RORg counter: modulation of RORgamma DNA binding, dose response, counter-screen for Rev-erb alpha modulator project, biochemical, fluorescence polarization, FITC-DNA. IC50, µM. 910 compounds, 8% hits. purified RORgamma protein-FITC-DNA binding. shares compounds with NR1D1 modulator;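 active means Compounds whose fitted half-maximal concentration for disrupting protein-DNA binding is below 10 micromolar; the record names Rev-erb in its text, so the target is in doubt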
* marks the source's active call; other numbers are inactive results; i = inactive; x = no result shown. Unless noted, no stated cut-off is given here; in the data, active means IC50 below about 9 µM; inactive means the rest.

SMILES	PG9 binder	SKN-1 block	PGE2 EP2 inh	EP2 mod	RAM inhibit	NR1D1 modulator	PG9 bind confirm	PGV04 Ab binding	NR1D1 mod conf	others
COC(=O)c1sc(NC(=O)c2c(OC)cccc2OC)c(C#N)c1C	14*	7	12	51	2	26*	20*	29*	29*
O=C1c2cccc3cccc(c23)C(=O)N1Cc1ccccc1	51*	7	5	-2	4	36*	60*	69*	13
COc1ccc(C(=O)Nc2nc3ccc4nc(C)sc4c3s2)cc1	13*	-6	9	18	0	34*	9.8*	12*	42*	RORg counter=>40
CC(C)c1nc2ccccc2c2nn(CC(=O)N3CCCCC3)c(=O)n12	x	x	x	-3	x	x	x	x	x
Cc1nc2sc(C#N)c(N)c2c2c1CCCC2	0	-9	17	x	3	-5	x	x	x
CCCCOC(=O)c1ccc(NC(=S)NC(=O)c2c(Cl)cnn2CC)cc1	-1	0	16	19	8	2	x	x	x
CCOc1ccc(CC(=O)Nc2sc(Cc3ccccc3)cc2C(N)=O)cc1OCC	55*	0	9	15	5	69*	14*	21*	43*	RORg counter=2.5*
COc1ccc(CCN(C)Cc2nc(-c3cnccn3)no2)cc1OC	2	-3	7	14	x	1	x	x	x
Cc1ccc(CSc2nc3ccncc3n2CC(=O)Nc2cc(C)cc(C)c2)cc1	25*	0	15	-7	-2	81*	32*	50*	34*	RORg counter=0.26*
Cc1ccc2nc3c(cc(C(=O)NC4CCS(=O)(=O)C4)n3Cc3ccccc3)c(=O)n2c1 (stereo not drawn)	23*	-18	x	x	x	26*	20*	31*	0
Cc1ccc2cc(C)c3nnc(SCC(=O)N4CCCc5ccccc54)n3c2c1C	x	x	x	-3	1	x	x	x	x
O=C(COc1ncnc2ccc(Br)cc12)NCc1ccc2c(c1)OCO2	41*	-1	13	11	2	58*	40*	59*	50*	RORg counter=i
Cc1ccc(C(=O)Nc2nc3ccccc3c(=O)s2)cc1	73*	3	10	25	4	69*	78*	89*	35*	RORg counter=2.1*
COc1cccc(C2CC(C(F)(F)F)n3ncc(C(=O)N(C)C4CCCCC4)c3N2)c1 (stereo not drawn)	x	x	7	59	x	x	x	x	x
Cc1cc(C)c(C#N)c(SCC(=O)Nc2cccc(S(=O)(=O)N3CCCC3)c2)n1	37*	16	x	x	x	21*	41*	65*	11*
CCOC(=O)c1c(NC(=O)C2c3ccccc3Oc3ccccc32)sc(C(N)=O)c1C	33*	3	x	-18	3	41*	28*	41*	26*
NC(=O)c1cc(-c2ccccc2)nc(N2CCCCCC2)n1	-3	23	10	-17	6	0	x	x	x
CCn1c(SCc2cc(=O)[nH]c3ccccc23)nnc1-c1cc2ccccc2cc1O	x	x	11	-75	x	x	x	x	x
CCC(C(=O)NC1CCCC1)N(C(=O)c1snc(C(N)=O)c1N)c1ccc(OC)cc1 (stereo not drawn)	34*	-1	9	-9	x	18*	15*	41*	-3
COc1ccc(-c2c(C)nc3c(-c4ccsc4)cnn3c2N)cc1	36*	11	x	x	x	108*	8	16*	66*	RORg counter=>40
Brc1cc(Br)c2ncnc(N3CCCCC3)c2c1	38*	-16	17	52	1	76*	54*	63*	40*	RORg counter=2.8*
O=C(COC(=O)c1n[nH]c2ccccc12)NC(=O)NC12CC3CC(CC(C3)C1)C2	18*	-6	7	-9	2	17*	22*	31*	31*
Cc1ccc(NC(=O)Nc2nc3ccc(S(C)(=O)=O)cc3s2)cc1	34*	2	x	x	x	19*	31*	42*	8
Cc1ccc(C(=O)OCc2cc3ccccc3[nH]c2=O)cc1	15*	-1	7	-54	4	23*	24*	31*	17*
O=C(C1=C(O)C(=O)N(CC2CCCO2)C1c1ccc(O)cc1)c1ccco1 (stereo not drawn)	x	x	10	4	x	x	x	x	x
COc1ccccc1CN(C1CCCC1)S(=O)(=O)c1ccc(-n2cnnn2)c(OC)c1	x	x	8	32	x	x	x	x	x
CCN(c1ccccc1)S(=O)(=O)c1cc2c(cc1C)N(C)CCO2	1	4	x	x	x	2	x	x	x
COc1cc(NC(=O)c2cnccn2)ccc1-n1cnnn1	x	x	11	-42	x	x	x	x	x
